Data on 7 molecules can be found in PubChem BioAssay (Tox21).

Experiment [1] can be described thus: qHTS RealTime-Glo MT Cell Viability Assay in HEK293 cells - 40 hour (AID 1224874). Note: nearly all actives have a fitted effect of over 50% in size. Note: potency is the fitted concentration of half-maximal effect. The settings on record: RealTime-Glo luminescence; max response: stronger effect = lower value. The gist of the method: (§1)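 HEK293 cells mixed with RealTime-Glo reagents (NanoLuc plus cell-permeant prosubstrate) at 600 cells/well, preincubated 5 h at 37 C/5% CO2, then given 23 nL compound in DMSO. Nonlytic luminescence from viable cells was read at 0, 8, 16, 24, 32 and 40 h.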
(In general: In qHTS, concentration-response curves come from the screen itself.)

Experiment [2] can be described thus: A CellTox Green Cytotoxicity Assay to monitor cytotoxicity in HEK293 cells - 24 hour (AID 1224875). Note: nearly all actives have a fitted effect of over 45% in size. Note: potency is the fitted concentration of half-maximal effect. The essentials:
(§2)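 HEK293 cells premixed with CellTox Green dye were seeded at 600 cells/well and left 5 h at 37 C/5% CO2 before pin transfer of 23 nL compound in DMSO. Fluorescence from dye bound to dead-cell DNA was read during 40 h treatment.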

The nature of experiment [3]: A CellTox Green Cytotoxicity Assay to monitor cytotoxicity in HepG2 cells - 16 hour (AID 1224876). Note: nearly all actives have a fitted effect of over 45% in size. Note: potency is the fitted concentration of half-maximal effect. The gist of the method: (§3)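 HepG2 cells were seeded together with the CellTox Green dye at 600 cells/well, left 5 h at 37 C/5% CO2, then given compounds in DMSO. Fluorescence from dye bound to dead-cell DNA was read repeatedly over 40 h of treatment at 37 C.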
The nature of experiment [4]: qHTS RealTime-Glo MT Cell Viability Assay in HepG2 cells - 32 hour (AID 1224877). Note: nearly all actives have a fitted effect of over 55% in size. Note: potency is the fitted concentration of half-maximal effect. The essentials:
(§4)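 HepG2 cells (600/well) were dispensed with RealTime-Glo reagents, incubated 5 h at 37 °C, then treated with compounds in DMSO for up to 40 h. Nonlytic NanoLuc luminescence reflecting viable cells was read at each stated time point.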

A short description of experiment [5]: A CellTox Green Cytotoxicity Assay to monitor cytotoxicity in HepG2 cells - 24 hour (AID 1224878). Note: nearly all actives have a fitted effect of over 45% in size. Note: potency is the fitted concentration of half-maximal effect. The essentials:
as §3

Experiment [6] in a line: A CellTox Green Cytotoxicity Assay to monitor cytotoxicity in HepG2 cells - 40 hour (AID 1224879). Note: nearly all actives have a fitted effect of over 40% in size. Note: potency is the fitted concentration of half-maximal effect. The essentials:
as §3

Experiment [7] is described as follows: qHTS RealTime-Glo MT Cell Viability Assay in HEK293 cells - 0 hour (AID 1224880). Note: top concentration of the series differs between compounds; nearly all actives have a fitted effect of over 45% in size. The essentials: as §1
Experiment [8] can be described thus: A CellTox Green Cytotoxicity Assay to monitor cytotoxicity in HEK293 cells - 32 hour (AID 1224881). Note: nearly all actives have a fitted effect of over 40% in size. Note: potency is the fitted concentration of half-maximal effect. The gist of the method:
as §2

A short description of experiment [9]: A CellTox Green Cytotoxicity Assay to monitor cytotoxicity in HepG2 cells - 0 hour (AID 1224882). Note: nearly all actives have a fitted effect of over 35% in size. The essentials: as §3
Experiment [10] can be described thus: A CellTox Green Cytotoxicity Assay to monitor cytotoxicity in HepG2 cells - 32 hour (AID 1224883). Note: nearly all actives have a fitted effect of over 50% in size. Note: potency is the fitted concentration of half-maximal effect. The gist of the method:
as §3

Experiment [11] in a line: A CellTox Green Cytotoxicity Assay to monitor cytotoxicity in HEK293 cells - 8 hour (AID 1224884). Note: nearly all actives have a fitted effect of over 35% in size. Note: potency is the fitted concentration of half-maximal effect. The essentials: as §2
The nature of experiment [12]: qHTS RealTime-Glo MT Cell Viability Assay in HepG2 cells - 16 hour (AID 1224885). Note: nearly all actives have a fitted effect of over 50% in size. Note: potency is the fitted concentration of half-maximal effect. The essentials: as §4
Experiment [13] is described as follows: qHTS RealTime-Glo MT Cell Viability Assay in HEK293 cells - 24 hour (AID 1224886). Note: nearly all actives have a fitted effect of over 50% in size. Note: potency is the fitted concentration of half-maximal effect. The gist of the method: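 HEK293 cells seeded with NanoLuc/prosubstrate reagent, rested 5 h at 37 C, then dosed and kept at 37 C up to 40 h. Nonlytic real-time luminescence from viable cells read at 0, 8, 16, 24, 32 and 40 h.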
The nature of experiment [14]: qHTS RealTime-Glo MT Cell Viability Assay in HEK293 cells - 8 hour (AID 1224887). The gist of the method:
as §1

Experiment [15] is described as follows: A CellTox Green Cytotoxicity Assay to monitor cytotoxicity in HEK293 cells - 16 hour (AID 1224888). Note: nearly all actives have a fitted effect of over 35% in size. Note: potency is the fitted concentration of half-maximal effect. The gist of the method:
as §2

Experiment [16] is described as follows: qHTS RealTime-Glo MT Cell Viability Assay in HepG2 cells - 0 hour (AID 1224889). Note: nearly all actives have a fitted effect of over 50% in size. The gist of the method: as §4
A short description of experiment [17]: qHTS assay to identify small molecule antagonists of the estrogen receptor alpha (ER-alpha) signaling pathway using the BG1 cell line in the presence of 0.1 nM 17-beta-estradiol - cell viability counter screen (AID 1259241). Note: nearly all actives have a fitted effect of over 40% in size. The gist of the method:
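Live-cell protease activity (CellTiter-Fluor fluorescence, 30 min) was read in the same wells after VM7Luc4E2 cells had been exposed to compounds with 0.1 nM 17beta-estradiol for 22 hr at 37C.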

Experiment [18] in a line: qHTS assay to identify small molecule antagonists of the androgen receptor (AR) signaling pathway using the MDA cell line in the presence of 0.5 nM R1881 - cell viability counter screen (AID 1259242). Note: nearly all actives have a fitted effect of over 45% in size. Note: potency is the fitted concentration of half-maximal effect. The gist of the method:
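MDA-kb2 cells (human breast carcinoma, stably carrying MMTV-luciferase reporter) were exposed to compounds with 0.5 nM R1881 (final) for 16 hr at 37C, 0% CO2; viability then read as live-cell protease fluorescence (CellTiter-Fluor, 30 min) in the same wells.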

Experiment [19] is described as follows: A CellTox Green Cytotoxicity Assay to monitor cytotoxicity in HepG2 cells - 8 hour (AID 1224890). Note: nearly all actives have a fitted effect of over 45% in size. Note: potency is the fitted concentration of half-maximal effect. The gist of the method:
as §3

Experiment [20] is described as follows: qHTS RealTime-Glo MT Cell Viability Assay in HepG2 cells - 8 hour (AID 1224873). Note: nearly all actives have a fitted effect of over 55% in size. The essentials:
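HepG2 cells mixed with RealTime-Glo MT reagents (NanoLuc plus cell-permeant prosubstrate) were seeded at 600 cells/well, incubated 5 h at 37 C/5% CO2, then pinned with compounds in DMSO; nonlytic luminescence tracked viability during 40 h treatment.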

Unmarked numbers belong to inactive results. Records with an inconclusive call do not appear. The source made the active and inactive calls. Calls come from the whole dose curve; as a rule, active = well fitted curve in the direction sought with a large enough effect in the repeat runs; inconclusive = weak or mixed curves; inactive = no such curve, though single readings can be large; an effect the other way counts as inactive or inconclusive.
% is set by controls: 0 for no effect and ±100 for the full control effect.

On to `CC=O`, for which the Potency in experiment [1] was 0.324 µM (active); in [2] it was 57.5 µM (active); in [3] it was 57.5 µM (active); in experiment [4], 45.7 µM (active); in experiment [5] it was 45.7 µM (active); in experiment [6], 25.7 µM (active). The Potency was 51.3 µM (active) in experiment [8]; 36.3 µM (active) in experiment [10]; 57.5 µM (active) in [11]; 51.3 µM (active) in [12]; 0.575 µM (active) in [13]; 57.5 µM (active) in experiment [15]. For the same molecule, the Potency in experiment [18] was 32 µM (active). Further, the Potency result in experiment [7], in experiment [9], in experiment [14], in [16] and in experiment [17] was “inactive” in each case.
On to `CC(C)c1ccc(O)c(C(C)C)c1`, for which, in [1], the max response was -12.3%. The Potency in experiment [2] was 21.9 µM (active); in [3], 43.6 µM (active); in experiment [5] it was 27.5 µM (active); in [6], 27.5 µM (active); in experiment [8], 21.9 µM (active); in experiment [10] it was 27.5 µM (active). The figures for the Potency in experiment [15] and in experiment [19] were 19.5 µM (active) and 43.6 µM (active), respectively. Also, the Potency result in [4], in experiment [7], in experiment [9], in [11], in experiment [12] and in experiment [13] was “inactive” in each case. Also, the Potency entry in experiment [16], in experiment [17] and in experiment [18] was “inactive” throughout.
Turning to `CCCCOCC`, the Potency entry in experiment [20], in [2], in [4], in experiment [5], in [8] and in experiment [9] was “inactive” each time. In addition, the Potency result in [10], in experiment [15], in experiment [16], in experiment [19], in experiment [17] and in experiment [18] was “inactive” in each case.
Regarding `Nc1cc(Cl)c([N+](=O)[O-])cc1O`, the Potency entry in experiment [20], in experiment [2], in [3], in experiment [4], in experiment [5] and in [6] was “inactive” throughout. The Potency result in [7], in [8], in experiment [10], in experiment [11], in experiment [12] and in experiment [15] was “inactive” throughout. Also, the Potency entry in experiment [16] and in experiment [19] was “inactive” each time.
`OCCCCl`: in [1], the max response is 8.9%. For the same molecule, the Potency entry in experiment [2], in [3], in experiment [4], in experiment [5], in experiment [6] and in experiment [7] was “inactive” throughout. For the same molecule, the Potency entry in [8], in experiment [9], in experiment [10], in experiment [11], in experiment [12] and in experiment [13] was “inactive” throughout. Further, the Potency result in [14], in [15], in experiment [16], in [19], in [17] and in [18] was “inactive” in each case.
For the molecule `COc1ccc(-n2nc(CCC(=O)N(C)O)cc2-c2ccc(Cl)cc2)cc1`, the Potency result in experiment [20], in experiment [2], in experiment [3], in experiment [4], in [7] and in [8] was “inactive” in each case. The Potency result in experiment [9], in [12], in experiment [14], in experiment [19], in experiment [17] and in experiment [18] was “inactive” throughout.
On to `CCCCCCCC(C)=O`, for which the max response in experiment [1] was 0.179%. Also, the Potency result in experiment [2], in experiment [3], in experiment [4], in experiment [5], in [6] and in experiment [7] was “inactive” in each case. Further, the Potency entry in [8], in experiment [9], in experiment [10], in [11], in [12] and in experiment [13] was “inactive” throughout. The Potency result in experiment [14], in [15], in [16], in [19], in experiment [17] and in [18] was “inactive” throughout.
